For 13 molecules, growth results are on record in PubChem BioAssay (NCI).

This is part of a sample that, as a whole, favours compounds with a hit. Of some 83,000 tested, about 20% had one in any assay.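 A percent growth of 40 corresponds to 60% growth inhibition; 0 means no net growth; -100 means all cells died. Active threshold: below 10.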 The source made the active and inactive calls.

The assay has as its system HL-60(TB) leukemia. Briefly: NCI-60 one-dose screen, 48 h (100 = growth as untreated, 0 = no growth, -100 = all killed). Conditions: 10 µM unless noted.
Regarding `C[C@]12O[C@H](C[C@]1(O)CO)n1c3ccccc3c3c4c(c5c6ccccc6n2c5c31)CNC4=O`, the growth was -32.7% (active).
On to `COc1c(C(=O)Nc2ccc(C)c(Br)c2)ccc2ccccc12`, for which the growth was 91.2% (inactive).
The same measure for `c1csc(-c2cc(-c3cc(-c4cccs4)[nH]n3)n[nH]2)c1`: 87.1% (inactive); for `CC(C)=CCNc1ncnc2c1ncn2C1OC(COP(=O)(O)O)C(O)C1O` (stereo not drawn): -38.4% (active); for `O=C(/C=C(/C=C/c1csc2ccccc12)OB(F)F)/C=C/c1csc2ccccc12`: 2.68% (active).
The same measure for `C=C1CC[C@@H]2[C@](C)(COC(C)=O)[C@H](OC(C)=O)CC[C@@]2(C)[C@@H]1CC(Nc1ccc(S(=O)(=O)Nc2nccc(C)n2)cc1)C1=CCOC1=O` (stereo partly drawn): -17.3% (active); for `COc1ccc2c(c1)c(-c1nc(-c3c[nH]c4ncccc34)cs1)cn2CCN`: 41.2% (inactive).
The same measure for `COc1cc(/C=N/NC(=O)c2ccc(C(F)(F)F)nc2Nc2ccc(Cl)cc2C)ccc1O`: 4.41% (active).
Consider `CCCCCC(=O)O[C@]1(C(C)=O)CCC2C3CCC4=CC(=O)CC[C@]4(C)C3CC[C@@]21C` (stereo partly drawn), for which the growth was -43.2% (active).
In the case of `COc1cc2cc3c(nc2cc1OC)CCN3Cc1ccc(NC(=O)Nc2cc(C(F)(F)F)cc(C(F)(F)F)c2)cc1`, the growth is 81.5% (inactive).
The same measure for `CN(C)CCCNc1nn2c(=O)c3ccccc3nc2c2ccccc12`: 26.9% (inactive); for `CCN(CC)CCCC(C)Nc1cc(-c2cccc(OC(F)(F)F)c2)nc2ccc(N3CCCC3)cc12` (stereo not drawn): -61% (active); for `COc1ccc2[nH]cc(C3(c4c[nH]c5ccc(OC)cc45)C(=O)Nc4ccc(Cl)cc43)c2c1`: 10.9% (inactive).
